In PubChem BioAssay (NCI) one finds growth data, which are given here for nine compounds.

This is part of a sample that, as a whole, favours compounds with a hit. Of some 83,000 tested, about 20% had one in any assay.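 Single-dose data. Exposure time 48 hours. Values below 10 considered active.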 Unmarked numbers belong to inactive results. Calls of active or inactive are those of the source.

Holding throughout (assay): NCI-60 one-dose screen, 48 h (100 = growth as untreated, 0 = no growth, -100 = all killed)
One assay has as its system NCI-H23 lung. Conditions: 10 µM unless noted.
Another assay relates to NCI-H226 lung. Conditions: 10 µM unless noted.
The next assay concerns NCI-H322M lung. Conditions: 10 µM unless noted.
A further assay concerns HOP-62 NSCLC. The note with it: 10 µM unless noted.
The test system of another assay is NCI-H460 lung. Conditions: 10 µM unless noted.
Another assay relates to A549/ATCC NSCLC. Conditions: 10 µM unless noted.
The next assay concerns 786-0 renal. The note with it: 10 µM unless noted.
The subject of the next assay is COLO 205 colon. The note with it: 10 µM unless noted.
In another assay the test system is K-562 leukemia. Conditions: 10 µM unless noted.
The subject of the next assay is MALME-3M melanoma. Conditions: 10 µM unless noted.
The subject of a further assay is MDA-MB-231 breast. The note with it: 10 µM unless noted.
A further assay concerns RXF 393 renal. The note with it: 10 µM unless noted.
The test system of another assay is SF-268 CNS. Conditions: 10 µM unless noted.
A further assay has as its system SF-295 CNS. The note with it: 10 µM unless noted.
In a further assay the test system is SF-539 CNS. Conditions: 10 µM unless noted.
A further assay concerns UACC-257 melanoma. Conditions: 10 µM unless noted.
For the next assay, the system named is M14 melanoma. The note with it: 10 µM unless noted.
The next assay relates to HOP-92 NSCLC. Conditions: 10 µM.
The test system of the next assay is NCI-H522 lung. Conditions: 10 µM.
Another assay concerns DU-145 prostate. Conditions: 10 µM unless noted.

Take `COc1cc(-c2nc(/C=C3/C(=O)Nc4ccccc43)c3ccccn23)cc(OC)c1OC`: the growth in the assay on NCI-H23 lung is 47.7%; in the assay on NCI-H226 lung, 82.5%; in the assay with NCI-H322M lung, 113%; in the assay with HOP-62 NSCLC it was 87.4%; in the assay on NCI-H460 lung, 66.4%; with A549/ATCC NSCLC it was 77%. Moreover, the growth with 786-0 renal is 71.9%; in the assay on COLO 205 colon, 75.1%; in the assay with K-562 leukemia, 52.2%; in the assay on MALME-3M melanoma it was 74.4%; with MDA-MB-231 breast it was 40.7%; in the assay with RXF 393 renal, 76.2%. Moreover, the growth is 47% in the assay with SF-268 CNS; 92% in the assay with SF-295 CNS; 83.6% in the assay with SF-539 CNS; 70.8% in the assay on UACC-257 melanoma; 77.6% with M14 melanoma.
Turning to `CSC1=Nc2c(c(C)c(-c3ccccc3)n2CCCCl)C2=NC(=O)CN12`, the growth in the assay on NCI-H23 lung is 77.6%; in the assay with NCI-H226 lung, 79.3%; with NCI-H322M lung, 82.1%; in the assay with HOP-62 NSCLC, 64.3%; in the assay on HOP-92 NSCLC it was 64.7%; in the assay on NCI-H522 lung it was 55.8%. Moreover, the growth was 74.1% with A549/ATCC NSCLC; 77.9% in the assay on 786-0 renal; 79.1% in the assay with COLO 205 colon; 94.8% in the assay on DU-145 prostate; 19.3% in the assay with K-562 leukemia; 82.8% in the assay with MALME-3M melanoma. Besides, the growth is 65.2% with MDA-MB-231 breast; 94.7% with RXF 393 renal; 77% in the assay with SF-268 CNS; 43.3% with SF-295 CNS; 61.7% in the assay on SF-539 CNS; 83.8% in the assay on UACC-257 melanoma. For the same compound, the growth in the assay on M14 melanoma was 30.8%.
With `O=C1C(Cl)=C(SC2=NCCN2)C(=O)c2ccccc21`, the growth in the assay on NCI-H23 lung is 2.92% (active); in the assay on NCI-H226 lung, 91.7%; in the assay with NCI-H322M lung it was 99.5%; with HOP-62 NSCLC, 98.8%; in the assay with NCI-H460 lung, 70%; in the assay on A549/ATCC NSCLC it was 95.2%. Further, the growth in the assay on 786-0 renal is 99.2%; in the assay with COLO 205 colon, 111%; with K-562 leukemia it was 65%; with MALME-3M melanoma, -50.3% (active); in the assay with MDA-MB-231 breast, 56.3%; in the assay with RXF 393 renal, 121%. Further, the growth in the assay with SF-268 CNS was 62.1%; with SF-295 CNS, 106%; in the assay on SF-539 CNS, 105%; in the assay with UACC-257 melanoma, 36.9%; in the assay on M14 melanoma, 4.35% (active).
Regarding `O=C(NCCO)C(F)(F)F`, the growth in the assay with NCI-H23 lung was 109%; in the assay on NCI-H226 lung, 111%; in the assay with NCI-H322M lung, 105%; in the assay on HOP-62 NSCLC, 104%; in the assay on NCI-H460 lung, 109%; in the assay with A549/ATCC NSCLC, 98.4%. Further, the growth was 93.9% in the assay with 786-0 renal; 109% in the assay with DU-145 prostate; 105% in the assay on K-562 leukemia; 95.6% in the assay with MALME-3M melanoma; 107% in the assay on MDA-MB-231 breast; 108% in the assay with RXF 393 renal. Further, the growth is 102% with SF-268 CNS; 95.5% with SF-295 CNS; 93.5% in the assay on SF-539 CNS; 99.3% in the assay with UACC-257 melanoma; 101% in the assay on M14 melanoma.
Take `O=C(CBr)OCc1ccc([N+](=O)[O-])o1`: the growth in the assay with NCI-H23 lung was 97.2%; in the assay with NCI-H226 lung, 104%; with NCI-H322M lung, 132%; with HOP-62 NSCLC, 96.8%; with NCI-H460 lung it was 91.6%; in the assay with A549/ATCC NSCLC, 100%. The growth in the assay with COLO 205 colon was 100%; in the assay with DU-145 prostate it was 108%; in the assay on K-562 leukemia, 111%; in the assay with MALME-3M melanoma, 107%; with MDA-MB-231 breast, 101%; in the assay on RXF 393 renal, 94.8%. The growth with SF-268 CNS was 88.6%; in the assay on SF-295 CNS, 96.5%; in the assay with SF-539 CNS, 103%; in the assay on UACC-257 melanoma it was 88.5%.
Regarding `OCCN1CCN(CC/C=C2/c3ccccc3Sc3ccc(C(F)(F)F)cc32)CC1`, the growth with NCI-H23 lung was 72.3%; in the assay on NCI-H226 lung, 91%; in the assay with NCI-H322M lung it was 72.6%; in the assay on HOP-62 NSCLC, 75.9%; in the assay with NCI-H460 lung, 82.7%; with 786-0 renal it was 71.2%. In addition, the growth in the assay with DU-145 prostate was 82.7%; in the assay with K-562 leukemia, 6.74% (active); in the assay on MALME-3M melanoma, 69%; in the assay with MDA-MB-231 breast, 80.7%; in the assay with RXF 393 renal, 59.6%; in the assay on SF-268 CNS, 70.7%. In addition, the growth with SF-295 CNS is 88.7%; with SF-539 CNS, 87.6%; in the assay with M14 melanoma it was 58.5%.
Turning to `CC(C)(C)c1cc(C[P+](c2ccc(Cl)cc2)(c2ccc(Cl)cc2)c2ccc(Cl)cc2)cc(C(C)(C)C)c1O`, the growth in the assay with NCI-H23 lung was 86.5%; in the assay with NCI-H226 lung, 90.6%; with NCI-H322M lung, 86.1%; with HOP-62 NSCLC it was 98.9%; with NCI-H460 lung it was 94.9%; in the assay on 786-0 renal, 99.1%. Besides, the growth with DU-145 prostate is 108%; with K-562 leukemia, 32.4%; in the assay with MALME-3M melanoma it was 37.4%; with MDA-MB-231 breast it was 102%; in the assay on RXF 393 renal, 68%; in the assay with SF-268 CNS it was 99.1%. Moreover, the growth with SF-295 CNS was 91.9%; with SF-539 CNS, 105%; in the assay with M14 melanoma it was 106%.
Regarding `COC(=O)[C@@H]1[C@H](O)[C@H](C)[C@H](O)[C@H](C)/C=C\C=C(C)C(=O)Nc2c(C)c(OC(C)=O)c3c(c2O)C(=O)C(C)=C2OCOC(=C23)C(C)=C[C@@](C)(O)[C@H](O)[C@@H](C)[C@H]1OC(C)=O`, the growth in the assay with NCI-H23 lung is 109%; in the assay on NCI-H226 lung, 104%; in the assay with NCI-H322M lung, 121%; with HOP-62 NSCLC, -100% (active); in the assay with NCI-H460 lung it was 110%; in the assay with A549/ATCC NSCLC, 98.6%. Besides, the growth in the assay on 786-0 renal was 111%; in the assay with DU-145 prostate, 144%; with K-562 leukemia it was 145%; in the assay with MALME-3M melanoma it was 131%; with MDA-MB-231 breast, 125%; with RXF 393 renal, 106%. Also, the growth in the assay with SF-268 CNS is 108%; with SF-295 CNS, 118%; in the assay with SF-539 CNS, 101%; with UACC-257 melanoma, 106%; in the assay on M14 melanoma, 107%.
Take `Cc1ccc(C(=O)C(Br)C(Br)c2ccccc2)cc1` (stereo not drawn): the growth is 114% in the assay on NCI-H23 lung; 92.8% with NCI-H226 lung; 95% with NCI-H322M lung; 115% with HOP-62 NSCLC; 101% with NCI-H460 lung; 99.4% in the assay on 786-0 renal. The growth was 85.9% with DU-145 prostate; 50.9% with K-562 leukemia; 88.3% in the assay with MALME-3M melanoma; 99.9% in the assay on MDA-MB-231 breast; 79.3% in the assay with RXF 393 renal; 95.7% in the assay with SF-268 CNS. Also, the growth in the assay with SF-295 CNS is 97.9%; with SF-539 CNS, 100%; with M14 melanoma, 101%.
